Reference: PubChem BioAssay (NCI)
About 79,000 compounds went through this panel and 15% of them were active in at least one assay; those are over-represented in the sample as a whole. The source made the active and inactive calls. Cut-off read from the data, not from the text of the source: active = growth inhibition above about 70%; inactive = the rest.

What was measured:
[1] = NCI Yeast Anticancer Drug Screen. Data for the rad50 strain (AID 155);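 note: 0% = growth of vehicle-only cultures of the same strain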; conditions: S. cerevisiae rad50 strain growth inhibition, stronger effect = higher value
Procedure, shortened: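 Relative growth inhibition (compound vs vehicle) was measured in yeast with a defined repair-gene alteration.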

[2] = NCI Yeast Anticancer Drug Screen. Data for the mec2-1 strain (AID 157); conditions: S. cerevisiae mec2-1 strain, stronger effect = higher value
Procedure, shortened: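 Compounds were applied to mec2-1 yeast cells. Their growth was then compared with that of vehicle-treated cultures to give growth inhibition.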

[3] = NCI Yeast Anticancer Drug Screen. Data for the sgs1 mgt1 strain (AID 161);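 note: 0% = growth of cultures given vehicle only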; conditions: S. cerevisiae sgs1 mgt1 strain, stronger effect = higher value
Procedure, shortened: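 Yeast cells carrying a defined DNA-repair defect were exposed to test compounds. Growth inhibition was measured relative to vehicle-treated controls.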

[4] = NCI Yeast Anticancer Drug Screen. Data for the cln2 rad14 strain (AID 165);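 note: 0% = growth equal to vehicle treated cultures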; conditions: S. cerevisiae cln2 rad14 strain, stronger effect = higher value
Procedure, shortened: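 Strain: cln2 rad14 yeast, altered in cell cycle control and DNA damage repair. Read-out: growth inhibition vs vehicle.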

[5] = NCI Yeast Anticancer Drug Screen. Data for the bub3 strain (AID 167); conditions: S. cerevisiae bub3 mutant strain, stronger effect = higher value
Procedure, shortened: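 Screening used yeast with an engineered genetic alteration affecting cell cycle control. Compound-exposed cultures were compared with vehicle cultures, and reduced growth was taken as inhibition.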

[6] = NCI Yeast Anticancer Drug Screen. Data for the mlh1 rad18 strain (AID 175); conditions: S. cerevisiae mlh1 rad18 strain growth inhibition, stronger effect = higher value
Procedure, shortened: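 A repair-deficient yeast strain is exposed to test compound, and growth is scored relative to vehicle-treated controls.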

[7] = at 5.0 µM (retest, dose inferred, filed as 0.5)
[8] = at 50.0 µM (retest, dose inferred, filed as 5.0)

Measured: growth inhibition

CCCCCCCCCCCCCCCCNCCCCCCCC(=O)O
active: [1]; at 50.0 µM 75% | [3]; [8] 92% | [3]; at 50.0 µM 75.9% | [4]; at 50.0 µM 72% | [5]; [8] 73% | [6]; at 50.0 µM 74.5%
inactive: [1]; [7] -1% | [1]; [8] 64% | [2]; [7] 4% | [2]; [8] 49% | [2]; at 50.0 µM 35.2% | [3]; [7] 14% | [4]; [7] 7% | [4]; [8] 26% | [5]; [7] 6% | [5]; at 50.0 µM 39.2% | [6]; [7] 2% | [6]; [8] 66%

CCOc1c(N=Nc2ccccc2Cl)c(C)nn1C(=S)S
inactive: [1]; [7] -9% | [1]; [8] 36% | [2]; [7] -15% | [2]; [8] 9% | [3]; [7] 8% | [3]; [8] 4% | [4]; [7] -42% | [4]; [8] -6% | [5]; [7] -20% | [5]; [8] 17% | [6]; [7] -23% | [6]; [8] 40%
active: [1]; at 50.0 µM 89.3% | [2]; at 50.0 µM 80.7% | [3]; at 50.0 µM 77.3% | [4]; at 50.0 µM 92.2% | [5]; at 50.0 µM 74% | [6]; at 50.0 µM 96%

COc1ccc2c(C#N)cc3c(c[n+](C)c4ccccc34)c2c1
inactive: [1]; [7] 25% | [2]; [7] 13% | [2]; [8] 58% | [3]; [7] 19% | [4]; [7] 15% | [4]; [8] 48% | [5]; [7] -2% | [5]; [8] 65% | [6]; [7] 21%
active: [1]; [8] 78% | [1]; at 50.0 µM 92% | [2]; at 50.0 µM 86.4% | [3]; [8] 71% | [3]; at 50.0 µM 87.8% | [4]; at 50.0 µM 80.7% | [5]; at 50.0 µM 78% | [6]; [8] 83% | [6]; at 50.0 µM 92%

O=C(CC1C=Cc2ccccc2N1C(=O)c1ccccc1)c1ccccc1 (configuration not stated)
inactive: [1]; [7] 1% | [2]; [7] -4% | [3]; [7] -7% | [3]; at 50.0 µM 37.8% | [4]; [7] -17% | [5]; [7] 21% | [6]; [7] -2%
active: [1]; [8] 85% | [1]; at 50.0 µM 83% | [2]; [8] 76% | [2]; at 50.0 µM 76.5% | [3]; [8] 82% | [4]; [8] 77% | [4]; at 50.0 µM 73% | [5]; [8] 93% | [5]; at 50.0 µM 86% | [6]; [8] 87% | [6]; at 50.0 µM 88.5%

CCCNCCCC(C)Nc1cc(OC)cc2c(C)ccnc12 (configuration not stated)
inactive: [1]; [7] 17% | [1]; at 50.0 µM 66.4% | [2]; [7] 8% | [2]; [8] 48% | [2]; at 50.0 µM 55.2% | [3]; [7] 20% | [3]; at 50.0 µM 41.9% | [4]; [7] 2% | [4]; [8] 46% | [4]; at 50.0 µM 27.1% | [5]; [7] -6% | [5]; at 50.0 µM 53.7% | [6]; [7] 11% | [6]; at 50.0 µM 59.2%
active: [1]; [8] 73% | [3]; [8] 78% | [5]; [8] 80% | [6]; [8] 86%

COC(=O)CSc1n[nH]c(-c2ccc(O)c([N+](=O)[O-])c2)n1
active: [3]; [8] 71% | [3]; at 50.0 µM 75.6%
inactive: [1]; [7] 17% | [1]; [8] 47% | [1]; at 50.0 µM 53.9% | [2]; [7] 31% | [2]; [8] 56% | [2]; at 50.0 µM 53.2% | [3]; [7] 25% | [4]; [7] 40% | [4]; [8] 57% | [4]; at 50.0 µM 65.5% | [5]; [7] 35% | [5]; [8] 51% | [5]; at 50.0 µM 53% | [6]; [7] 30% | [6]; [8] 57% | [6]; at 50.0 µM 57.4%

Cc1ccc(C2COc3cc(O)c(O)cc3C2)cc1 (configuration not stated)
inactive: [1]; [7] 29% | [2]; [7] 33% | [3]; [7] 32% | [4]; [7] 11% | [5]; [7] 32% | [6]; [7] 51%
active: [1]; [8] 99% | [1]; at 50.0 µM 99.5% | [2]; [8] 99% | [2]; at 50.0 µM 99.6% | [3]; [8] 99% | [3]; at 50.0 µM 99.5% | [4]; [8] 99% | [4]; at 50.0 µM 96.2% | [5]; [8] 99% | [5]; at 50.0 µM 99.6% | [6]; [8] 99% | [6]; at 50.0 µM 99.4%

CC1=CC(=O)CC(c2ccccc2)C1 (configuration not stated)
active: [1]; [8] 98% | [1]; at 50.0 µM 97.6% | [2]; [8] 99% | [2]; at 50.0 µM 98.3% | [3]; [8] 99% | [3]; at 50.0 µM 98.7% | [4]; [8] 97% | [4]; at 50.0 µM 92.5% | [5]; [8] 99% | [5]; at 50.0 µM 98.7% | [6]; [8] 99% | [6]; at 50.0 µM 98.3%
inactive: [1]; [7] 43% | [2]; [7] 30% | [3]; [7] 22% | [4]; [7] 11% | [5]; [7] 31% | [6]; [7] 55%

C1=c2ccccc2=C2C(=C(c3ccccc3)C(c3ccccc3)=NN2c2ccccc2)S1
inactive: [1]; [7] -25% | [1]; [8] -9% | [1]; at 50.0 µM -14.2% | [2]; [7] 0% | [2]; [8] -17% | [2]; at 50.0 µM -18.6% | [3]; [7] -13% | [3]; [8] -22% | [3]; at 50.0 µM -18.8% | [4]; [7] -22% | [4]; [8] -13% | [4]; at 50.0 µM 5.9% | [5]; [7] -4% | [5]; [8] 2% | [5]; at 50.0 µM -5.35% | [6]; [7] -1% | [6]; [8] -32% | [6]; at 50.0 µM -2.55%
